{
  "source": "paper PMC4336329",
  "about": "(PLoS ONE, 2015)",
  "note": "The whole screen tested about 310,000 compounds, of which about 14,000 (4.5%) showed an effect of 50% or more. The effect is printed as a negative number. This excerpt belongs to a sample that is enriched for strong results.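 Note: peak tail current of the secondary pulse compared with the same well before compound.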",
  "data": [
    {"target": "human ether-à-go-go-related gene (hERG) potassium channel (human, UniProt Q12809)", "sequence (Q12809 whole entry, looked up)": "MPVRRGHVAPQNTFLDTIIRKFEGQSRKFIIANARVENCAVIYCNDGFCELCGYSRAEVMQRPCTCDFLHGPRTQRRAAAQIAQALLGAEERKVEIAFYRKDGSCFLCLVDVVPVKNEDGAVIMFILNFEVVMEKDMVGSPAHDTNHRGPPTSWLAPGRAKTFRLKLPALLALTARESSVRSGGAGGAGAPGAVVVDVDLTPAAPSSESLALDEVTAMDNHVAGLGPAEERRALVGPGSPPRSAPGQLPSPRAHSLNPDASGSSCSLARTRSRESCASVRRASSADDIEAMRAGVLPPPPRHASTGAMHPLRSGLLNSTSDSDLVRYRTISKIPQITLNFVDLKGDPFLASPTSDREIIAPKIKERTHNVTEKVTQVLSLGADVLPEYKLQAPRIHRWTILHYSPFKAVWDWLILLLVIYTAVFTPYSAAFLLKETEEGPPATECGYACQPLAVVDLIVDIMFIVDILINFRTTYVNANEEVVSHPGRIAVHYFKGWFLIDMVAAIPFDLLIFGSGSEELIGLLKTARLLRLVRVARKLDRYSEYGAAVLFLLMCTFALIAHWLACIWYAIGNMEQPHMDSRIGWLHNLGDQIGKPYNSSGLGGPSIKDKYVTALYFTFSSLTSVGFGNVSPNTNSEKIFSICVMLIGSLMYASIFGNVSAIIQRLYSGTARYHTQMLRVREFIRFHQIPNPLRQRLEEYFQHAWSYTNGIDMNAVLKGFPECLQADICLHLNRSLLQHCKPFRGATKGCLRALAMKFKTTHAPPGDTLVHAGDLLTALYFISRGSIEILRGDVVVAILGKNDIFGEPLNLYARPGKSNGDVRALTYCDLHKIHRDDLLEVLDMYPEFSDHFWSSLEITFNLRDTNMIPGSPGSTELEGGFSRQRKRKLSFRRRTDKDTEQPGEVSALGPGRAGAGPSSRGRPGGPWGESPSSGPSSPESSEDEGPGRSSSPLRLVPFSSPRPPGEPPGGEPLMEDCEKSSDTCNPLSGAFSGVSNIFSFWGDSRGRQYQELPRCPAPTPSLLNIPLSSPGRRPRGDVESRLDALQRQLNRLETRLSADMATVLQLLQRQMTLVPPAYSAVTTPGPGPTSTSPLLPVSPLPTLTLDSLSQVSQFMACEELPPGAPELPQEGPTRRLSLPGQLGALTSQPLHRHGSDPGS", "experiment": "primary screen, population patch clamp on CHO cells stably expressing hERG; higher = less effect of the substance", "units": {"hERG current change (%, negative = inhibition) at 10uM": "%"}, "values": [
      {"smiles": "CC(=O)Nc1ccc(NC(=O)C2CCCN(c3nnc(-n4cccc4)s3)C2)cc1", "note": "(centres unmarked)", "hERG current change (%, negative = inhibition) at 10uM": 7.44},
      {"smiles": "O=C(COc1ccccc1Cl)c1ccc2c(c1)CCCC2", "hERG current change (%, negative = inhibition) at 10uM": -0.256},
      {"smiles": "Fc1ccc(-c2cc(C(F)(F)F)nc(N3CCCCC3)n2)cc1", "hERG current change (%, negative = inhibition) at 10uM": 19.5},
      {"smiles": "NC(=O)c1cc(-c2csc(-c3cccnc3)n2)ccc1O", "hERG current change (%, negative = inhibition) at 10uM": 5.27},
      {"smiles": "O=C(NCCC(=O)N1CCC2(CC1)NCCc1[nH]cnc12)c1cccc(Br)c1", "hERG current change (%, negative = inhibition) at 10uM": 1.5},
      {"smiles": "Brc1ccc2c(c1)OCCOCCOCCOCCOCCO2", "hERG current change (%, negative = inhibition) at 10uM": -76.4},
      {"smiles": "CCc1noc(C)c1C(=O)Nc1cccc(S(=O)(=O)N(C)c2ccccc2)c1", "hERG current change (%, negative = inhibition) at 10uM": -22.1},
      {"smiles": "CC1(C)CC2(CC(c3ccccc3)Oc3cc(O)ccc32)NC(=O)N1", "note": "(centres unmarked)", "hERG current change (%, negative = inhibition) at 10uM": 3.54},
      {"smiles": "COc1ccc(CCNCc2c(-c3ccccc3)n(C)c3ccccc23)cc1.O=C(O)C(=O)O", "hERG current change (%, negative = inhibition) at 10uM": -52.3},
      {"smiles": "CC(C)(OC(=O)c1ccc(C(F)(F)F)cc1)c1cc2ccccc2c(=O)o1", "hERG current change (%, negative = inhibition) at 10uM": 14.6},
      {"smiles": "Cn1c(/C(C#N)=C2/CCCCCN2)nc2ccccc21", "hERG current change (%, negative = inhibition) at 10uM": -12.5},
      {"smiles": "CCCCN(CC)CCNC(=O)c1cc2c(-c3ccccc3F)nn(C)c2s1", "hERG current change (%, negative = inhibition) at 10uM": -66.7},
      {"smiles": "CSCc1ccc(C(=O)NC2CC(C)(C)Cc3c2cnn3-c2ccc(F)cc2)o1", "note": "(centres unmarked)", "hERG current change (%, negative = inhibition) at 10uM": -56.5},
      {"smiles": "O=C(Nc1cc(Cl)ccc1-n1cncn1)c1cc(S(=O)(=O)N2CCOCC2)ccc1F", "hERG current change (%, negative = inhibition) at 10uM": -34.7},
      {"smiles": "COc1ccc(NS(=O)(=O)c2cccc(C(=O)NNC(=O)CNC(=O)c3ccco3)c2)cc1", "hERG current change (%, negative = inhibition) at 10uM": 12.8},
      {"smiles": "CCNc1nc(CN2CCOCC2)nc2sc3c(c12)CCC3", "hERG current change (%, negative = inhibition) at 10uM": -7.54},
      {"smiles": "CCOC(=O)c1cccnc1SC(CC)C(=O)NCc1ccco1", "note": "(centres unmarked)", "hERG current change (%, negative = inhibition) at 10uM": -31.5},
      {"smiles": "CCN(CC)S(=O)(=O)c1cccc(-c2nnc(SC(C)C#N)n2Cc2ccccc2)c1", "note": "(centres unmarked)", "hERG current change (%, negative = inhibition) at 10uM": -7.34},
      {"smiles": "Cl.O=C(CN1CCCCC1)c1ccc2c(c1)OCO2", "hERG current change (%, negative = inhibition) at 10uM": -4.7},
      {"smiles": "CC(C)=CCCC(C)CN1CCC(n2nccc2NC(=O)c2cccnc2)CC1", "note": "(centres unmarked)", "hERG current change (%, negative = inhibition) at 10uM": -52.1},
      {"smiles": "Oc1cccc(Nc2nc(N3CCOCC3)nc(N3CCOCC3)n2)c1", "hERG current change (%, negative = inhibition) at 10uM": 8.76},
      {"smiles": "O=C1CCC(=O)N1OCCCOc1ccccc1", "hERG current change (%, negative = inhibition) at 10uM": -2.09},
      {"smiles": "O=C1N(Cc2cccnc2)C[C@@H]2C[C@@H](c3cccc(C(F)(F)F)c3)N3CCC[C@@]123", "hERG current change (%, negative = inhibition) at 10uM": -10.3},
      {"smiles": "CSCCCN1CCC(n2nccc2NC(=O)CCCc2ccccc2)CC1", "hERG current change (%, negative = inhibition) at 10uM": -62.5},
      {"smiles": "O=C(CN1CCN(C(=O)c2ccco2)CC1)Nc1ccccc1-c1ccccc1", "hERG current change (%, negative = inhibition) at 10uM": -50.5},
      {"smiles": "Cn1c(SCc2nnc(-c3ccc(F)cc3)o2)nnc1C1COc2ccccc2O1", "note": "(centres unmarked)", "hERG current change (%, negative = inhibition) at 10uM": -60.9},
      {"smiles": "O=C(/C=C/c1ccc([N+](=O)[O-])cc1)NCCc1ccccc1", "hERG current change (%, negative = inhibition) at 10uM": -14.4},
      {"smiles": "Cc1ccc(NC(=S)N2CCC(N(C)CC3CCCO3)CC2)cc1", "note": "(centres unmarked)", "hERG current change (%, negative = inhibition) at 10uM": -4.57},
      {"smiles": "Cc1cccc(CN2CCCC(C(=O)c3ccc4c(c3)OCO4)C2)n1", "note": "(centres unmarked)", "hERG current change (%, negative = inhibition) at 10uM": -49.2},
      {"smiles": "COc1ccc(C(=O)OCc2cc(=O)n3c(C)csc3n2)cc1F", "hERG current change (%, negative = inhibition) at 10uM": -2.77},
      {"smiles": "Cc1c(Cl)cccc1-n1c(SCC(=O)N(C)Cc2ccccc2)nnc1-c1ccncc1", "hERG current change (%, negative = inhibition) at 10uM": -49.5},
      {"smiles": "Cc1nnc(NC(=O)c2ccc(S(=O)(=O)N3CC(C)CC(C)C3)cc2)o1", "note": "(centres unmarked)", "hERG current change (%, negative = inhibition) at 10uM": 5.33},
      {"smiles": "O=C(COc1ccc(Cl)cc1)NCCS(=O)(=O)N1CCN(c2ccccc2F)CC1", "hERG current change (%, negative = inhibition) at 10uM": 5.38},
      {"smiles": "COc1ccccc1CCC(=O)N1CCC(n2nccc2NC(=O)C2CCOC2)CC1", "note": "(centres unmarked)", "hERG current change (%, negative = inhibition) at 10uM": 23.1},
      {"smiles": "COc1ccc(NC(=S)N2CCN(C(=O)c3ccco3)CC2)cc1OC", "hERG current change (%, negative = inhibition) at 10uM": 14.6},
      {"smiles": "Cc1ccc(-c2nc(CSCC(=O)NCCCN3CCOCC3)c(C)o2)cc1", "hERG current change (%, negative = inhibition) at 10uM": 14.1},
      {"smiles": "N/C(Cc1nc(-c2ccc(F)cc2)cs1)=N\\O", "hERG current change (%, negative = inhibition) at 10uM": 13.7},
      {"smiles": "C/C(N)=C(/C#N)C(=O)COC(=O)C1CCC(C(C)(C)C)CC1", "note": "(centres unmarked)", "hERG current change (%, negative = inhibition) at 10uM": -7.3},
      {"smiles": "COc1ccc(N2CCN(c3cc(C)c4ccccc4n3)CC2)cc1", "hERG current change (%, negative = inhibition) at 10uM": 3.95},
      {"smiles": "Cc1cccc(NC(=S)NC2CCSc3ccccc32)c1", "note": "(centres unmarked)", "hERG current change (%, negative = inhibition) at 10uM": 14.5},
      {"smiles": "CCCC12CN3CC(C)(CN(C1)C3c1ccc([N+](=O)[O-])o1)C2=O", "note": "(centres unmarked)", "hERG current change (%, negative = inhibition) at 10uM": -19.6},
      {"smiles": "O=C(CN1CCCC1)Nc1cc(C(F)(F)F)cc(C(F)(F)F)c1", "hERG current change (%, negative = inhibition) at 10uM": -17.9},
      {"smiles": "CCn1c(C)nnc1SCC(=O)Nc1ccc(C(C)=O)cc1", "hERG current change (%, negative = inhibition) at 10uM": 11.5},
      {"smiles": "CC(=O)c1ccc(N2CCN(S(=O)(=O)c3ccc(-c4cc(C)no4)s3)CC2)cc1", "hERG current change (%, negative = inhibition) at 10uM": -1.08},
      {"smiles": "CCCN(CCC)Cc1cc(=O)oc2cc3c(cc12)CCC3", "hERG current change (%, negative = inhibition) at 10uM": -9.37},
      {"smiles": "O=C(c1ccc2c(c1)OCO2)C1CCCN(Cc2ccc3cccc(F)c3n2)C1", "note": "(centres unmarked)", "hERG current change (%, negative = inhibition) at 10uM": -87},
      {"smiles": "Cc1cc(C)n(-c2cc(N3CCN(S(=O)(=O)c4ccc5ccccc5c4)CC3)ccc2[N+](=O)[O-])n1", "hERG current change (%, negative = inhibition) at 10uM": -1.13},
      {"smiles": "CCOC(=O)CCC(=O)c1c(C)oc2ccc(OC)cc12", "hERG current change (%, negative = inhibition) at 10uM": -57.2},
      {"smiles": "CCOc1ccc(N2CCc3c(C)nc(SC)nc32)cc1", "hERG current change (%, negative = inhibition) at 10uM": -2.26},
      {"smiles": "Cc1ccc2cc(C#N)c(N3CCN(C(=O)c4cccs4)CC3)nc2c1", "hERG current change (%, negative = inhibition) at 10uM": -34.2},
      {"smiles": "Cc1ccc(S(=O)(=O)NCCC(c2ccc(F)cc2)c2ccco2)cc1", "note": "(centres unmarked)", "hERG current change (%, negative = inhibition) at 10uM": 10.8},
      {"smiles": "O=c1[nH]c(=O)n(CCc2ccc(F)cc2)c(O)c1C=NCCCN1CCOCC1", "hERG current change (%, negative = inhibition) at 10uM": -17.7},
      {"smiles": "Cc1ccc2[nH]c(=O)c(CN(Cc3ccco3)C(=O)c3ccncc3)cc2c1", "hERG current change (%, negative = inhibition) at 10uM": -43.4},
      {"smiles": "CCN(CC)c1ccc(CN2CCCCCC2)cc1", "hERG current change (%, negative = inhibition) at 10uM": -20.4},
      {"smiles": "O=C(CSc1nnc(NC(=O)C2CC2)s1)Nc1ccc(F)cc1", "hERG current change (%, negative = inhibition) at 10uM": 12.5},
      {"smiles": "CCCOc1ccc(C2=CSC3=NCCN23)cc1.Cl", "hERG current change (%, negative = inhibition) at 10uM": -28.3},
      {"smiles": "COc1ccc(/C=N/Nc2cc(C)nc3ccc(Br)cc23)cc1", "hERG current change (%, negative = inhibition) at 10uM": -35.1},
      {"smiles": "COc1ccc(/C(O)=C2/C(=O)C(=O)N(CCN(C)C)C2c2ccc(OC)c(OC)c2)c(C)c1", "note": "(centres unmarked)", "hERG current change (%, negative = inhibition) at 10uM": 11},
      {"smiles": "CC(C)NC1=C(Cl)C(=O)c2ccccc2C1=O", "hERG current change (%, negative = inhibition) at 10uM": 4.34}
    ]}
  ]
}
